According to PubChem BioAssay (NCI):
Compounds without any hit were thinned out: in the full panel of roughly 83,000, 20% have a hit.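 In brief: 96-well plates, 48 h treatment, single concentration, percent growth endpoint.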 Calls of active or inactive are those of the source. The calls were made as follows: active = growth percent below 10; inactive = the rest.

Experiments:
Test in all cases: NCI-60 one-dose screen, 48 h (100 = growth as untreated, 0 = no growth, -100 = all killed)
Conditions in all cases: 10 µM
HCT-15 colon = system: HCT-15 colon
HT29 colon = system: HT29 colon
SNB-75 CNS = system: SNB-75 CNS
SNB-19 CNS = system: SNB-19 CNS
U251 CNS = system: U251 CNS
PC-3 prostate = system: PC-3 prostate
SK-MEL-5 melanoma = system: SK-MEL-5 melanoma
UACC-62 melanoma = system: UACC-62 melanoma
LOX IMVI melanoma = system: LOX IMVI melanoma
SK-MEL-28 melanoma = system: SK-MEL-28 melanoma

Measured: growth

O=C(Cc1ccc2c(c1)CN(C1CCC(=O)NC1=O)C2=O)NCc1cccc2ccccc12 (stereo not given)
active: HCT-15 colon -30.1% | HT29 colon 3.65% | SNB-75 CNS -33.1% | SNB-19 CNS -11.9% | PC-3 prostate 6.97% | SK-MEL-5 melanoma -93.8% | UACC-62 melanoma 4.05% | LOX IMVI melanoma -48.3% | SK-MEL-28 melanoma -10.6%
inactive: U251 CNS 17.2%

Cc1cc(C)nc(NS(=O)(=O)c2ccc(N/C(N)=N/c3nccc(-c4ccccc4)n3)cc2)n1
inactive: HCT-15 colon 59.4% | HT29 colon 83.5% | SNB-75 CNS 88.3% | SNB-19 CNS 77.8% | U251 CNS 77.6% | PC-3 prostate 65.4% | SK-MEL-5 melanoma 46.3% | UACC-62 melanoma 59% | LOX IMVI melanoma 39.4% | SK-MEL-28 melanoma 74.5%

Cc1noc2c(Cc3ccc([N+](=O)[O-])cc3)nn(CC(=O)N/N=C/c3ccc(Cl)cc3)c(=O)c12
inactive: HCT-15 colon 80.5% | HT29 colon 62.3% | SNB-75 CNS 44.9% | SNB-19 CNS 42.2% | U251 CNS 12.7% | PC-3 prostate 59.5% | SK-MEL-5 melanoma 88.4% | UACC-62 melanoma 65.3% | LOX IMVI melanoma 40.7% | SK-MEL-28 melanoma 69.9%

COc1cc2c3c(n(CCCn4ccnc4)c(=O)c2cc1OC)-c1nc2c(cc1C3=O)OCO2
inactive: HCT-15 colon 52.1% | HT29 colon 31.5% | SNB-75 CNS 82.8% | SNB-19 CNS 25.6% | U251 CNS 20.9% | PC-3 prostate 60.4% | SK-MEL-28 melanoma 80.9%
active: SK-MEL-5 melanoma 7.02% | UACC-62 melanoma 4.19% | LOX IMVI melanoma 0.388%

CCCCCCCCCCCCCCCCCCCC(=O)NCCc1c[nH]c2ccc(OC(=O)NOCCOCCOCCOCCOCCOCCOCCOCCOCCOCCOCCOCCOCCOCCOCCOCCOCCOCCOCCOCCOCCOCCOC)cc12
inactive: HCT-15 colon 77.7% | SNB-75 CNS 37.3% | SNB-19 CNS 22.3%
active: HT29 colon -71.8% | U251 CNS -16.8% | PC-3 prostate 6.43% | SK-MEL-5 melanoma -16.3% | UACC-62 melanoma -69.4% | LOX IMVI melanoma -90.7% | SK-MEL-28 melanoma -2.99%

O=C(N/C(=C1/OCCN1Cc1ccccc1)[P+](c1ccccc1)(c1ccccc1)c1ccccc1)c1ccccc1
active: SK-MEL-5 melanoma -100% | UACC-62 melanoma -36.4% | LOX IMVI melanoma 6.07%
inactive: HCT-15 colon 77.8% | HT29 colon 14.6% | SNB-75 CNS 26.9% | SNB-19 CNS 10.4% | U251 CNS 14.3% | PC-3 prostate 22.5% | SK-MEL-28 melanoma 22.8%

Cc1nc2c(cnn2-c2ccccc2)c(=O)n1-c1ccc(NC(=O)c2ccc(F)cc2)cc1
active: SK-MEL-5 melanoma -15.4%
inactive: HCT-15 colon 66.1% | HT29 colon 63.5% | SNB-75 CNS 64.5% | SNB-19 CNS 80.4% | U251 CNS 81.1% | PC-3 prostate 53.1% | UACC-62 melanoma 63.1% | LOX IMVI melanoma 61.8% | SK-MEL-28 melanoma 83.8%

O=c1oc2ccccc2cc1-c1csc(N=Nc2c(O)[nH]c3ccc(Br)cc23)n1
inactive: HCT-15 colon 97% | HT29 colon 109% | SNB-75 CNS 96.1% | SNB-19 CNS 29% | U251 CNS 40.4% | PC-3 prostate 89.1% | SK-MEL-5 melanoma 98.1% | UACC-62 melanoma 78.1% | LOX IMVI melanoma 62.8% | SK-MEL-28 melanoma 105%

CC1(C)CC[C@]2(C(=O)O)CC[C@]3(C)C(=CC[C@@H]4[C@@]5(C)C/C(=C/c6ccncc6)[C@H](O)C(C)(C)[C@@H]5CC[C@]43C)[C@@H]2C1
active: SK-MEL-5 melanoma -23.2%
inactive: HCT-15 colon 15.7% | HT29 colon 35.3% | SNB-75 CNS 35.5% | SNB-19 CNS 41.8% | U251 CNS 28.9% | PC-3 prostate 28.2% | UACC-62 melanoma 52.6% | LOX IMVI melanoma 28.7% | SK-MEL-28 melanoma 46.3%

COc1ccc2ncc(C#Cc3cncc(C(=O)Nc4ccc(CN5CCN(C)CC5)c(C(F)(F)F)c4)c3)n2n1
active: HCT-15 colon -91.3% | HT29 colon -51.8% | SNB-75 CNS -91.1% | SNB-19 CNS -86.2% | U251 CNS -59.8% | PC-3 prostate -59.6% | SK-MEL-5 melanoma -100% | UACC-62 melanoma -79.6% | LOX IMVI melanoma -94.6% | SK-MEL-28 melanoma -91.8%

COc1ccc2c(c1)N=C(C(=O)O)/C2=C/c1sc(Nc2ccc(O)cc2)nc1O
inactive: HCT-15 colon 53.9% | HT29 colon 95.9% | SNB-75 CNS 67.2% | SNB-19 CNS 70.1% | U251 CNS 67.7% | PC-3 prostate 76% | SK-MEL-5 melanoma 83% | UACC-62 melanoma 42.9% | LOX IMVI melanoma 49.2% | SK-MEL-28 melanoma 80.5%

O=C(Nc1ccncc1)c1ccc(-n2c(=O)[nH]c3ccccc3c2=O)cc1
inactive: HCT-15 colon 97.9% | HT29 colon 105% | SNB-75 CNS 107% | SNB-19 CNS 91.1% | U251 CNS 99.7% | PC-3 prostate 92.4% | SK-MEL-5 melanoma 90.8% | UACC-62 melanoma 76.9% | LOX IMVI melanoma 83.9% | SK-MEL-28 melanoma 104%

CC1=N/C(=C\c2ccc(N(C)C)cc2)C(=O)N1CCc1ccc(S(N)(=O)=O)cc1
inactive: HCT-15 colon 104% | HT29 colon 105% | SNB-75 CNS 77.8% | SNB-19 CNS 95.2% | U251 CNS 91.8% | PC-3 prostate 96.7% | SK-MEL-5 melanoma 97.8% | UACC-62 melanoma 93.7% | LOX IMVI melanoma 98.1% | SK-MEL-28 melanoma 117%

O=C1Nc2ccc(Cl)cc2/C1=C/c1ccc(OCc2ccc(Br)cc2F)cc1
inactive: HCT-15 colon 45.7% | HT29 colon 40.5% | SNB-75 CNS 18.3% | SNB-19 CNS 23% | PC-3 prostate 41.4% | SK-MEL-5 melanoma 32.6% | UACC-62 melanoma 32.5% | SK-MEL-28 melanoma 63.7%
active: U251 CNS -5.75% | LOX IMVI melanoma 7.62%

O=C1Nc2cc(-c3ccc(NC(=O)c4cccs4)cc3)ccc2/C1=C/c1ccc[nH]1
inactive: HCT-15 colon 47.6% | HT29 colon 71.1% | SNB-75 CNS 138% | SNB-19 CNS 87.1% | U251 CNS 65.9% | PC-3 prostate 65.6% | SK-MEL-5 melanoma 63.6% | UACC-62 melanoma 80.8% | LOX IMVI melanoma 55.7% | SK-MEL-28 melanoma 101%

COc1ccc(C(=O)CSc2nnc(-c3c[nH]c4ccccc34)n2-c2ccccc2)cc1
inactive: HCT-15 colon 73.3% | HT29 colon 83.1% | SNB-75 CNS 15% | SNB-19 CNS 29.8% | U251 CNS 34.4% | PC-3 prostate 50.3% | SK-MEL-5 melanoma 81.3% | UACC-62 melanoma 25.8% | LOX IMVI melanoma 43.5% | SK-MEL-28 melanoma 49.7%

O=C(NO)c1ccc(CNc2nc(-c3ccccc3)c3ccccc3n2)cc1
active: HCT-15 colon -6.55% | HT29 colon 4.73% | SNB-19 CNS -8.9% | U251 CNS -37.7% | SK-MEL-5 melanoma -87.8% | UACC-62 melanoma -87.2% | LOX IMVI melanoma -96.9% | SK-MEL-28 melanoma -2.7%
inactive: SNB-75 CNS 29% | PC-3 prostate 16.7%

C=CC(=O)Nc1ccc(C(=O)/C=C/c2ccc(N(C)CCF)cc2)c(O)c1
active: HCT-15 colon -52% | HT29 colon -61.4% | SNB-75 CNS -8.38% | SNB-19 CNS -15.6% | U251 CNS -94.7% | PC-3 prostate 6.54% | SK-MEL-5 melanoma -90.7% | UACC-62 melanoma -42.6% | LOX IMVI melanoma -81% | SK-MEL-28 melanoma -77.8%

O=[N+]([O-])c1ccc(-c2nc(-c3ccccc3)c(-c3ccccc3)n2-c2ccc(S(=O)(=O)Nc3ncccn3)cc2)cc1
inactive: HCT-15 colon 23.8% | HT29 colon 41.4% | SNB-75 CNS 44.1% | SNB-19 CNS 27.3% | U251 CNS 35.8% | PC-3 prostate 29.7% | SK-MEL-5 melanoma 28.4% | UACC-62 melanoma 42% | LOX IMVI melanoma 28% | SK-MEL-28 melanoma 36.2%

O=c1cc(-c2ccccc2)oc2cc(OCCCCNCc3ccccc3)cc(O)c12
inactive: SNB-75 CNS 53.4% | SNB-19 CNS 67.2%
active: HCT-15 colon -86.1% | HT29 colon -55.4% | U251 CNS -64.7% | PC-3 prostate -8.47% | SK-MEL-5 melanoma -99.9% | UACC-62 melanoma -68.7% | LOX IMVI melanoma -99.9% | SK-MEL-28 melanoma -69.7%

CC1(c2ccccc2)NC(=O)N(CC(=O)Nc2ccc(C(=O)/C=C/c3ccc(Cl)cc3)cc2)C1=O (stereo not given)
inactive: SNB-75 CNS 37.5% | SNB-19 CNS 30.9% | SK-MEL-28 melanoma 15.8%
active: HCT-15 colon -61.4% | HT29 colon -46.9% | U251 CNS -71.7% | PC-3 prostate 9.23% | SK-MEL-5 melanoma -60.9% | UACC-62 melanoma 1.17% | LOX IMVI melanoma -100%

COc1cc(OC(F)(F)F)ccc1C(=O)Nc1sc2c(c1C#N)CCC(=O)C2
active: U251 CNS 7.29%
inactive: HCT-15 colon 14.6% | HT29 colon 95% | SNB-75 CNS 93.7% | SNB-19 CNS 91.8% | PC-3 prostate 37.6% | SK-MEL-5 melanoma 72.3% | UACC-62 melanoma 65.6% | LOX IMVI melanoma 64.7% | SK-MEL-28 melanoma 121%
